In PubChem BioAssay (NCI):
Compounds without any hit were thinned out: in the full panel of roughly 83,000, 20% have a hit.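 Treatment: one concentration, 48 hours, 96-well format. Scoring: percent growth, with anything below 10 considered active.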 The source made the active and inactive calls.

These molecules were tested on SK-OV-3 ovarian (assay: NCI-60 one-dose screen, 48 h (100 = growth as untreated, 0 = no growth, -100 = all killed)). Conditions: 10 µM unless noted.

Q: How did the growth turn out when `O=S(=O)(NCCCNc1nccc(-c2c(-c3ccc(F)c(O)c3)nc3sccn23)n1)c1ccc(Cl)cc1` was run?
A: 85.3% (inactive)

Q: With `Nc1ccc(S(=O)(=O)c2ccc(Cl)cc2)cc1` as the molecule, how does the growth read?
A: 109% (inactive)

Q: For `O=C1OC(c2ccccc2)=N/C1=C\c1ccc([N+](=O)[O-])cc1`, which growth is on record?
A: 109% (inactive)

Q: For `CC(Br)C(Br)c1cc2c(cc1Br)OCO2` (stereo unspecified), which growth is on record?
A: 84% (inactive)

Q: `COc1ncc(-c2ccc3ncnc(Nc4cccc(Cl)c4)c3c2)cc1NS(=O)(=O)CCN1CCOCC1` was tested. Which growth did it give?
A: -25.9% (active)

Q: With `CCCCC[C@@H]1Cc2cc(O)c(C(=O)O)c3c2[C@H](C[C@@]2(CCCO2)O3)O1` as the molecule, how does the growth read?
A: 113% (inactive)

Q: Which growth does the source give for `CC(C)C[C@H](NC(=O)[C@@H](Cc1ccccc1)n1ccc(Nc2ccccc2)cc1=O)B(O)O` here?
A: 46.1% (inactive)

Q: How did the growth turn out when `N#CC1=C(N)n2nc(-c3ccncc3)nc2NC1c1cccc2ccccc12` (stereo unspecified) was run?
A: 98.2% (inactive)

Q: `O=c1cc(C2NCCc3c2[nH]c2ccccc32)c2c(ccc3ccccc32)o1` (stereo unspecified) was tested. Which growth did it give?
A: 5.15% (active)

Q: For `CC(C)CCC[C@@H](C)[C@H]1CC[C@H]2[C@@H]3CC[C@H]4C/C(=N/O)CC[C@]4(C)[C@H]3CC[C@]12C`, which growth is on record?
A: 104% (inactive)

Q: `COc1ccc(/C=C/C(=O)c2cccc(B(O)O)c2)cc1O` was tested. Which growth did it give?
A: 58.1% (inactive)

Q: How did the growth turn out when `O=c1oc2c([nH]c3ccc4ccccc4c32)c2ccccc12` was run?
A: 107% (inactive)

Q: How did the growth turn out when `O=C(NCCc1c[nH]c2ccccc12)C1Cc2ccccc2CN1C(=O)c1ccco1` (stereo unspecified) was run?
A: 125% (inactive)

Q: For `CC/C=C\C[C@H]1C/C=C2/C(=O)C(Cl)=C[C@@H]2C/C=C\CCCC(=O)O1`, which growth is on record?
A: -6.42% (active)

Q: With `C/C(=N\NC(=O)CC#N)c1cc2cc(Cl)ccc2o1` as the molecule, how does the growth read?
A: 98.8% (inactive)

Q: Which growth does the source give for `O=C(Nc1ccc(F)cc1)c1cc([N+](=O)[O-])ccc1O` here?
A: 84% (inactive)

Q: Which growth does the source give for `CCN(CC)CCSc1c2ccc(Cl)cc2nc2ccc(OC)cc12` here?
A: 86.5% (inactive)

Q: `O=[N+]([O-])c1ccc(S(=O)(=O)N2CCN(c3ccnc4cc(Cl)ccc34)CC2)c([N+](=O)[O-])c1` was tested. Which growth did it give?
A: 105% (inactive)

Q: How did the growth turn out when `O=[N+]([O-])c1c(S(=O)(=O)O)cc2cc(S(=O)(=O)O)ccc2c1[N+](=O)[O-]` was run?
A: 122% (inactive)

Q: `Clc1nc(Cl)c2ncn(C/C=C/Cn3cnc4c(Cl)nc(Cl)nc43)c2n1` was tested. Which growth did it give?
A: 103% (inactive)

Q: `CC(C)C[C@H](NC(=O)Cn1ccc(NCc2ccccc2)cc1=O)B(O)O` was tested. Which growth did it give?
A: 56.5% (inactive)

Q: Which growth does the source give for `N#Cc1ccc(NC(=O)c2ccc3cccnc3c2O)cc1` here?
A: 19.8% (inactive)

Q: With `CCCCCCc1nc2c(c(C)nn2-c2ccccc2)c2c1CCCCC2` as the molecule, how does the growth read?
A: 95% (inactive)

Q: With `Nc1nc(N)c2nc(CNc3ccc(C(=O)CC(CCC(=O)O)C(=O)O)cc3)cnc2n1` (stereo unspecified) as the molecule, how does the growth read?
A: 52% (inactive)

Q: With `Nc1nc(Cl)c2c(ncn2Cc2ccc(CCl)cc2)n1` as the molecule, how does the growth read?
A: 103% (inactive)

Q: Which growth does the source give for `CCOc1ccc(/C=C/C=N/NC(N)=S)cc1` here?
A: 110% (inactive)

Q: For `COc1cc(/C=C/C(=O)c2ccccc2O)ccc1OCCCOc1cc2c(cc1OC)C(=O)N1CCC[C@H]1C=N2`, which growth is on record?
A: 33.1% (inactive)

Q: How did the growth turn out when `CC(CCc1ccccc1)NC(=O)c1n[nH]c(=O)c2ccccc12` (stereo unspecified) was run?
A: 118% (inactive)

Q: For `COc1cc(-c2nc(-c3nc4ccccc4[nH]3)cc3c2[nH]c2ccccc23)cc(OC)c1OC`, which growth is on record?
A: 104% (inactive)

Q: Which growth does the source give for `O=C(/C=C/CN1CCOCC1)Nc1cc2c(Nc3ccc(F)c(Cl)c3F)ncnc2cc1OCCOC(F)F` here?
A: 11.8% (inactive)

Q: For `COc1cc(NS(C)(=O)=O)ccc1Nc1c2ccc([N+](=O)[O-])cc2nc2c(C)cccc12`, which growth is on record?
A: 11.2% (inactive)

Q: With `O=S(=O)(NCCCNc1cc(-c2cn(-c3ccccc3)nc2-c2cccc(O)c2)ccn1)c1cccc2ccccc12` as the molecule, how does the growth read?
A: 58.8% (inactive)

Q: How did the growth turn out when `O=c1[nH]c(-c2cn(-c3ccc(Cl)cc3)nn2)nc2ccccc12` was run?
A: 38.9% (inactive)

Q: Which growth does the source give for `CCN(C(=O)c1cc2ccccc2[nH]1)[C@H]1CCC[C@@H](NCc2ccc(OC)cc2)C1` here?
A: 96.6% (inactive)

Q: With `COc1ccc(/C=C/C(=O)c2ccc(B(O)O)cc2)cc1O` as the molecule, how does the growth read?
A: 82.7% (inactive)

Q: `Clc1ccc2c(c1)NC1(CCSc3ccccc31)n1nccc1-2` (stereo unspecified) was tested. Which growth did it give?
A: 111% (inactive)

Q: With `O=C1NC(Cc2c[nH]c3ccccc23)C(=O)N1Cc1ccc(Cl)cc1` (stereo unspecified) as the molecule, how does the growth read?
A: 101% (inactive)

Q: With `CCCCCCCCCCC/C=C\C[C@H](O)C/C=C1/C(=O)C=C[C@@H]1C/C=C\CCCC(=O)OC` as the molecule, how does the growth read?
A: 26.8% (inactive)

What follows are molecules tested on IGROV1 ovarian in the same assay as above. Conditions: 10 µM unless noted.

Q: How did the growth turn out when `O=S(=O)(NCCCNc1nccc(-c2c(-c3ccc(F)c(O)c3)nc3sccn23)n1)c1ccc(Cl)cc1` was run?
A: 80.2% (inactive)

Q: For `Nc1ccc(S(=O)(=O)c2ccc(Cl)cc2)cc1`, which growth is on record?
A: 97.3% (inactive)

Q: How did the growth turn out when `O=C1OC(c2ccccc2)=N/C1=C\c1ccc([N+](=O)[O-])cc1` was run?
A: 100% (inactive)

Q: For `CC(Br)C(Br)c1cc2c(cc1Br)OCO2` (stereo unspecified), which growth is on record?
A: 97.5% (inactive)

Q: With `COc1ncc(-c2ccc3ncnc(Nc4cccc(Cl)c4)c3c2)cc1NS(=O)(=O)CCN1CCOCC1` as the molecule, how does the growth read?
A: -36.9% (active)

Q: Which growth does the source give for `CCCCC[C@@H]1Cc2cc(O)c(C(=O)O)c3c2[C@H](C[C@@]2(CCCO2)O3)O1` here?
A: -4.39% (active)

Q: Which growth does the source give for `CC(C)C[C@H](NC(=O)[C@@H](Cc1ccccc1)n1ccc(Nc2ccccc2)cc1=O)B(O)O` here?
A: -35.1% (active)

Q: `N#CC1=C(N)n2nc(-c3ccncc3)nc2NC1c1cccc2ccccc12` (stereo unspecified) was tested. Which growth did it give?
A: 91.2% (inactive)

Q: For `O=c1cc(C2NCCc3c2[nH]c2ccccc32)c2c(ccc3ccccc32)o1` (stereo unspecified), which growth is on record?
A: 33.4% (inactive)

Q: Which growth does the source give for `CC(C)CCC[C@@H](C)[C@H]1CC[C@H]2[C@@H]3CC[C@H]4C/C(=N/O)CC[C@]4(C)[C@H]3CC[C@]12C` here?
A: 111% (inactive)

Q: `COc1ccc(/C=C/C(=O)c2cccc(B(O)O)c2)cc1O` was tested. Which growth did it give?
A: 18.2% (inactive)

Q: With `O=c1oc2c([nH]c3ccc4ccccc4c32)c2ccccc12` as the molecule, how does the growth read?
A: 118% (inactive)

Q: `O=C(NCCc1c[nH]c2ccccc12)C1Cc2ccccc2CN1C(=O)c1ccco1` (stereo unspecified) was tested. Which growth did it give?
A: 3.58% (active)

Q: How did the growth turn out when `CC/C=C\C[C@H]1C/C=C2/C(=O)C(Cl)=C[C@@H]2C/C=C\CCCC(=O)O1` was run?
A: -41.7% (active)

Q: Which growth does the source give for `C/C(=N\NC(=O)CC#N)c1cc2cc(Cl)ccc2o1` here?
A: 96.8% (inactive)

Q: With `O=C(Nc1ccc(F)cc1)c1cc([N+](=O)[O-])ccc1O` as the molecule, how does the growth read?
A: 66.3% (inactive)

Q: How did the growth turn out when `CCN(CC)CCSc1c2ccc(Cl)cc2nc2ccc(OC)cc12` was run?
A: 98.1% (inactive)

Q: `O=[N+]([O-])c1ccc(S(=O)(=O)N2CCN(c3ccnc4cc(Cl)ccc34)CC2)c([N+](=O)[O-])c1` was tested. Which growth did it give?
A: 99.5% (inactive)

Q: For `O=[N+]([O-])c1c(S(=O)(=O)O)cc2cc(S(=O)(=O)O)ccc2c1[N+](=O)[O-]`, which growth is on record?
A: 103% (inactive)

Q: Which growth does the source give for `Clc1nc(Cl)c2ncn(C/C=C/Cn3cnc4c(Cl)nc(Cl)nc43)c2n1` here?
A: 17.7% (inactive)

Q: Which growth does the source give for `CC(C)C[C@H](NC(=O)Cn1ccc(NCc2ccccc2)cc1=O)B(O)O` here?
A: 41.1% (inactive)

Q: How did the growth turn out when `N#Cc1ccc(NC(=O)c2ccc3cccnc3c2O)cc1` was run?
A: 21.3% (inactive)

Q: For `CCCCCCc1nc2c(c(C)nn2-c2ccccc2)c2c1CCCCC2`, which growth is on record?
A: 109% (inactive)

Q: For `Nc1nc(N)c2nc(CNc3ccc(C(=O)CC(CCC(=O)O)C(=O)O)cc3)cnc2n1` (stereo unspecified), which growth is on record?
A: -58.5% (active)

Q: For `Nc1nc(Cl)c2c(ncn2Cc2ccc(CCl)cc2)n1`, which growth is on record?
A: 76.5% (inactive)

Q: Which growth does the source give for `CCOc1ccc(/C=C/C=N/NC(N)=S)cc1` here?
A: 53.5% (inactive)

Q: For `COc1cc(/C=C/C(=O)c2ccccc2O)ccc1OCCCOc1cc2c(cc1OC)C(=O)N1CCC[C@H]1C=N2`, which growth is on record?
A: -65.8% (active)

Q: With `CC(CCc1ccccc1)NC(=O)c1n[nH]c(=O)c2ccccc12` (stereo unspecified) as the molecule, how does the growth read?
A: 3.79% (active)

Q: `COc1cc(-c2nc(-c3nc4ccccc4[nH]3)cc3c2[nH]c2ccccc23)cc(OC)c1OC` was tested. Which growth did it give?
A: 18.9% (inactive)

Q: With `O=C(/C=C/CN1CCOCC1)Nc1cc2c(Nc3ccc(F)c(Cl)c3F)ncnc2cc1OCCOC(F)F` as the molecule, how does the growth read?
A: -11.1% (active)

Q: How did the growth turn out when `COc1cc(NS(C)(=O)=O)ccc1Nc1c2ccc([N+](=O)[O-])cc2nc2c(C)cccc12` was run?
A: -2.46% (active)

Q: `O=S(=O)(NCCCNc1cc(-c2cn(-c3ccccc3)nc2-c2cccc(O)c2)ccn1)c1cccc2ccccc12` was tested. Which growth did it give?
A: 51% (inactive)

Q: Which growth does the source give for `O=c1[nH]c(-c2cn(-c3ccc(Cl)cc3)nn2)nc2ccccc12` here?
A: 74.1% (inactive)

Q: With `CCN(C(=O)c1cc2ccccc2[nH]1)[C@H]1CCC[C@@H](NCc2ccc(OC)cc2)C1` as the molecule, how does the growth read?
A: 85.4% (inactive)

Q: For `COc1ccc(/C=C/C(=O)c2ccc(B(O)O)cc2)cc1O`, which growth is on record?
A: 56.2% (inactive)

Q: Which growth does the source give for `Clc1ccc2c(c1)NC1(CCSc3ccccc31)n1nccc1-2` (stereo unspecified) here?
A: 102% (inactive)

Q: Which growth does the source give for `O=C1NC(Cc2c[nH]c3ccccc23)C(=O)N1Cc1ccc(Cl)cc1` (stereo unspecified) here?
A: 85.2% (inactive)

Q: How did the growth turn out when `CCCCCCCCCCC/C=C\C[C@H](O)C/C=C1/C(=O)C=C[C@@H]1C/C=C\CCCC(=O)OC` was run?
A: -15.9% (active)
